These results are taken from ChEMBL document CHEMBL2218924, “A broad activity screen in support of a chemogenomic map for kinase signalling research and drug discovery” (Biochem J, 2013).

Test [1] addresses T1, cGMP-dependent protein kinase 1 (Homo sapiens) (UniProt Q13976).
T1 sequence (whole entry): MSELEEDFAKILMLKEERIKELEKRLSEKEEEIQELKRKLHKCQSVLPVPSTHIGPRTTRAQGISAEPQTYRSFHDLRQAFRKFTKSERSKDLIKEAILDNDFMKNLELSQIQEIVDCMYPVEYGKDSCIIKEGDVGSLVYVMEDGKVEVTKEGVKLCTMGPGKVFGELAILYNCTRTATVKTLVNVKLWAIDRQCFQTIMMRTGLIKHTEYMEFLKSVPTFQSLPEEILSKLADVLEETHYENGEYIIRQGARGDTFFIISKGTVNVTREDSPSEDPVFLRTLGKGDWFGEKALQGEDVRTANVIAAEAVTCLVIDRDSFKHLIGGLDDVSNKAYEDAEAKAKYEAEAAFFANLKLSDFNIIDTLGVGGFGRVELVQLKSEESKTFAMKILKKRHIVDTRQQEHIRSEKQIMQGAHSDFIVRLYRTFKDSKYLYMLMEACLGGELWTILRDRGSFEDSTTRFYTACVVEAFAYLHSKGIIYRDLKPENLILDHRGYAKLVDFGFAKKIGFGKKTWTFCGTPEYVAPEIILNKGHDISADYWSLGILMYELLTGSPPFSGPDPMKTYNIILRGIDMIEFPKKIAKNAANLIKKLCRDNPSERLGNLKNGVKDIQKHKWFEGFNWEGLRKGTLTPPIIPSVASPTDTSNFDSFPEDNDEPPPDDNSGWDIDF
The following applies: at 1 µM.

For test [2], the target named is T1, cGMP-dependent protein kinase 1 (Homo sapiens). The following applies: at 10 µM.
The target is the same in test [3]. The conditions noted are these: at 1 µM. The source holds these as a separate data set.
Test [4] shares this target. The following applies: at 10 µM. The source holds these as a separate data set.
For test [5], the target named is T2, MAP kinase-activated protein kinase 5 (Homo sapiens) (UniProt Q8IW41).
T2 sequence (whole entry): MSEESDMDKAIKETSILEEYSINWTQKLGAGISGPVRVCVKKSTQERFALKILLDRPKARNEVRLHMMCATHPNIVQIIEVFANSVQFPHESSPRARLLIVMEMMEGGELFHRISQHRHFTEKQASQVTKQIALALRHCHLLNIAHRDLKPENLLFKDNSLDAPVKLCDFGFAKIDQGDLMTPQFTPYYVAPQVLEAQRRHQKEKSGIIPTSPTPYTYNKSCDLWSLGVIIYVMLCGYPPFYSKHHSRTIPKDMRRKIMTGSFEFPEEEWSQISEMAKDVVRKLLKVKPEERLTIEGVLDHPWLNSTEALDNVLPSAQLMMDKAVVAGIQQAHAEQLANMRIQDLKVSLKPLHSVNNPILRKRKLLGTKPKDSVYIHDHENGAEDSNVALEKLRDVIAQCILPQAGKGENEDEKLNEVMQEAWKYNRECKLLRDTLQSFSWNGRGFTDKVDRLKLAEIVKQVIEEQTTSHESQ
The following applies: at 1 µM.

For test [6], the target named is T2, MAP kinase-activated protein kinase 5 (Homo sapiens). The conditions noted are these: at 10 µM.
In test [7] the target is Serine/threonine-protein kinase N2 (Homo sapiens) (UniProt Q16513). The following applies: at 1 µM.
Serine/threonine-protein kinase N2 (Homo sapiens), sequence (Q16513 whole entry, looked up): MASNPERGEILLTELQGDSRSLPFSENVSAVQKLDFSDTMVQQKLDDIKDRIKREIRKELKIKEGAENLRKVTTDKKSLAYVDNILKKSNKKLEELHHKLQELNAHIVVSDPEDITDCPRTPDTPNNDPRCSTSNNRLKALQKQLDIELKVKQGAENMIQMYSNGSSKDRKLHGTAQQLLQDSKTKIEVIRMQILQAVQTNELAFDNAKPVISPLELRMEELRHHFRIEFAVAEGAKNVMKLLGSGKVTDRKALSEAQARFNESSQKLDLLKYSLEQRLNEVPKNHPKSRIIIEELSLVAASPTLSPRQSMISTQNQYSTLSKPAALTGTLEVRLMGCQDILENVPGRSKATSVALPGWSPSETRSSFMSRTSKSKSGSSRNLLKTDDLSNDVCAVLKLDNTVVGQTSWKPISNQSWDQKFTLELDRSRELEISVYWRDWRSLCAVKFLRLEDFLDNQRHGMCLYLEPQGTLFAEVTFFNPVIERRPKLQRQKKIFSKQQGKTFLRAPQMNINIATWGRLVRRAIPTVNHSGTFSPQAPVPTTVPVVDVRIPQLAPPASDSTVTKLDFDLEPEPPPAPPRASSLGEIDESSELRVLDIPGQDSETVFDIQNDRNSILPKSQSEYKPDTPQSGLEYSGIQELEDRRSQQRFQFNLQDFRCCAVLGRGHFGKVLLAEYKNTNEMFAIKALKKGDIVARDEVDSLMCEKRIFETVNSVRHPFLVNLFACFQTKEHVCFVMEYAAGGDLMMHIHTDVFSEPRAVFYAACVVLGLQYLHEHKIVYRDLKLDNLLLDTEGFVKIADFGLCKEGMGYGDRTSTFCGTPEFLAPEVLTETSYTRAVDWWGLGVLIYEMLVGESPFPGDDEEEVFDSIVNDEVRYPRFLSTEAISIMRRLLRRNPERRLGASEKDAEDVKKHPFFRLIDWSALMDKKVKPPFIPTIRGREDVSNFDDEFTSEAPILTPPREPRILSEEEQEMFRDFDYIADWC
For test [8] the target is unchanged. The following applies: at 10 µM.
In test [9] the target is Tyrosine-protein kinase FRK (Homo sapiens) (UniProt P42685). The following applies: at 1 µM.
Tyrosine-protein kinase FRK (Homo sapiens), sequence (P42685 whole entry): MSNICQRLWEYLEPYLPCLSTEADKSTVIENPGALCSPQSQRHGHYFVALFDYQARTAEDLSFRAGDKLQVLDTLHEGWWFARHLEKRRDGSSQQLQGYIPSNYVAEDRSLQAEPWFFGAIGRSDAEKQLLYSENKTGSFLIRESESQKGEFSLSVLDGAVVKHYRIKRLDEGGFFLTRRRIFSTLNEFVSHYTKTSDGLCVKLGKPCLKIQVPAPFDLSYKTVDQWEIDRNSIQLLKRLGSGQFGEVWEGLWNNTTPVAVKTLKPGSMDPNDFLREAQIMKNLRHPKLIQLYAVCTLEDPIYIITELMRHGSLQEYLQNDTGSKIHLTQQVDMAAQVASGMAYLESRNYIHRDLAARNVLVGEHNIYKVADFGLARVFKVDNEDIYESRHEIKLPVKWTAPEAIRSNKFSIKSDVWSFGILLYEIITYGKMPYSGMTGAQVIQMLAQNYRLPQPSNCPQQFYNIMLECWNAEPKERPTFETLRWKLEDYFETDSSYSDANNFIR
For test [10] the target is unchanged. The conditions noted are these: at 10 µM.
For test [11], the target named is T3, Phosphorylase b kinase gamma catalytic chain, liver/testis isoform (Homo sapiens) (UniProt P15735).
T3 sequence (whole entry): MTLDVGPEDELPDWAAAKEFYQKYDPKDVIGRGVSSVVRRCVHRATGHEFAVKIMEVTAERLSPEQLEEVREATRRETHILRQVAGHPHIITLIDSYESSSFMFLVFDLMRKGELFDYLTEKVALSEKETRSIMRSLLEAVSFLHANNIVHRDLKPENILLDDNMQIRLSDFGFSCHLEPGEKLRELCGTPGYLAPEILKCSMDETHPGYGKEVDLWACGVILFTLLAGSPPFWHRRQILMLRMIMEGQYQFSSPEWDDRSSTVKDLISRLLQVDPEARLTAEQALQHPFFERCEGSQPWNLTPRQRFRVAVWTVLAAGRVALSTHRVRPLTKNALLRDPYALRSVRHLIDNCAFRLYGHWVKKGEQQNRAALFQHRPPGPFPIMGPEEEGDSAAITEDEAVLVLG
The following applies: at 1 µM.

For test [12], the target named is T3, Phosphorylase b kinase gamma catalytic chain, liver/testis isoform (Homo sapiens). The following applies: at 10 µM.
Test [13] has as its target Serine/threonine-protein kinase pim-1 (Homo sapiens) (UniProt P11309). The following applies: at 1 µM.
The target is the same in test [14]. The following applies: at 10 µM.
The target of test [15] is Serine/threonine-protein kinase pim-2 (Homo sapiens) (UniProt Q9P1W9). The conditions noted are these: at 1 µM.
Serine/threonine-protein kinase pim-2 (Homo sapiens), sequence (Q9P1W9 whole entry, looked up): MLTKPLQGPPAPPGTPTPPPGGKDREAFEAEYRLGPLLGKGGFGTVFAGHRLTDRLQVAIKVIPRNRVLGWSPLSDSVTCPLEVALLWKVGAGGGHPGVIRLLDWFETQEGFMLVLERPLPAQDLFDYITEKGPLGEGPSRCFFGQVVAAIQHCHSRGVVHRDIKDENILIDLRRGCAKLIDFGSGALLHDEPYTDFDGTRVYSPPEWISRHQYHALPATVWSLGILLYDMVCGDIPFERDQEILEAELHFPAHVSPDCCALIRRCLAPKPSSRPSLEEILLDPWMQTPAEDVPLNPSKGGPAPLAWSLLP
Test [16] has the same target. The conditions noted are these: at 10 µM.
In test [17] the target is Serine/threonine-protein kinase pim-3 (Homo sapiens) (UniProt Q86V86). The following applies: at 1 µM.
Test [18] has the same target. The following applies: at 10 µM.
Test [19] has as its target Serine/threonine-protein kinase PLK1 (Homo sapiens) (UniProt P53350). The conditions noted are these: at 1 µM.
Test [20] shares this target. The following applies: at 10 µM.

Serine/threonine-protein kinase PLK1 (Homo sapiens), sequence (P53350 whole entry): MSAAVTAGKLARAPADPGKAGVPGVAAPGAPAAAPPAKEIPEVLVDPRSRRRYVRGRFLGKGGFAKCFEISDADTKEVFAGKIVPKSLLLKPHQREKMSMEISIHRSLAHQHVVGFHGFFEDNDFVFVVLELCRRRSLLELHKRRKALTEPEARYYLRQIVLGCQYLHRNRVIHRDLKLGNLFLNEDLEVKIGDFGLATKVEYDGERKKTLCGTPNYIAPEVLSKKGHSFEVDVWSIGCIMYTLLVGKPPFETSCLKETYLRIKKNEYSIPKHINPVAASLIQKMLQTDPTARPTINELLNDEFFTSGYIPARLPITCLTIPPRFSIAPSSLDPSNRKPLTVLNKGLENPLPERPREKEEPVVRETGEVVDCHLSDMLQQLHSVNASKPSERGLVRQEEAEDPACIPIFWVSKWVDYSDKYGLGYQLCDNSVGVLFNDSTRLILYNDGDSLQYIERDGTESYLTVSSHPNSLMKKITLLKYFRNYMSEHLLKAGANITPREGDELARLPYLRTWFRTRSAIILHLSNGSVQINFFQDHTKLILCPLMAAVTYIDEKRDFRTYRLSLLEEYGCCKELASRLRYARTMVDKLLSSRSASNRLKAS
Serine/threonine-protein kinase pim-1 (Homo sapiens), sequence (P11309 whole entry, looked up): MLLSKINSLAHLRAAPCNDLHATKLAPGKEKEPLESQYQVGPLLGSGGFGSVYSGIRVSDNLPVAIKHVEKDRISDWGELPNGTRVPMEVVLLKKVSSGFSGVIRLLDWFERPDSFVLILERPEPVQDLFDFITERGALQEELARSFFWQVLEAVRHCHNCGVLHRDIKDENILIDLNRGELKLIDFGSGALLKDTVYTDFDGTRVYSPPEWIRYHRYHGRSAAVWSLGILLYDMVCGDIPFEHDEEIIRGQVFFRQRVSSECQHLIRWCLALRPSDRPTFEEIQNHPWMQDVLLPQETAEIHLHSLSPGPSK

For `Oc1n[nH]c2nnc(-c3c(-c4ccccc4)nn4ccccc34)cc12`, the residual activity was 99% in [1]; 100% in test [2]; 89% in [3]; 78% in test [4]; 115% in [5]; 112% in [6]. Besides, the residual activity was 86% in test [7]; 86% in test [8]; 88% in [9]; 92% in test [10]; 116% in [11]; 111% in test [12]. The residual activity in [13] stood at 84%; in [14], 89%; in test [15], 123%; in test [16] it was 84%; in test [17], 85%; in test [18], 84%. In addition, the residual activity in test [19] came out at 75%; in [20] it was 83%.
Take `Oc1c2ccccc2c2c3c(cccc13)N=N2`: the residual activity was 79% in test [1]; 79% in [2]; 90% in test [3]; 60% in test [4]; 59% in [5]; 14% in test [6]. In addition, the residual activity in test [7] came out at 74%; in test [8], 32%; in test [9], 91%; in test [10], 58%; in test [11], 77%; in test [12], 15%. For the same molecule, the residual activity in test [13] turned out to be 68%; in [14], 18%; in test [15], 58%; in test [16] it was 21%; in [17] it was 75%; in [18] it was 59%. Besides, the residual activity in test [19] came to 69%; in test [20] it was 64%.
Take `O=C1NC(=O)c2c1c1c3ccccc3[nH]c1c1[nH]c3cc(Br)ccc3c21`: the residual activity in test [1] was 99%; in test [2], 113%; in test [3], 92%; in [4] it was 83%; in [5] it was 105%; in test [6] it was 106%. Further, the residual activity in test [7] is 87%; in test [8] it was 84%; in [9], 94%; in test [10], 90%; in test [11] it was 114%; in [12], 71%. The residual activity in test [13] worked out at 28%; in [14] it was 13%; in test [15] it was 27%; in test [16], 6%; in [17] it was 29%; in test [18] it was 14%. Also, the residual activity in test [19] and in test [20] was 90% each time.
In the case of `CCOc1cc2ncnc(Nc3cccc(Br)c3)c2cc1OCC`, the residual activity in test [1] is 108%; in [2], 91%; in test [3], 95%; in [4] it was 66%; in test [5], 79%; in [6], 82%. Besides, the residual activity turned out to be 93% in test [7]; 79% in test [8]; 40% in [9]; 5% in [10]; 92% in test [11]; 108% in test [12]. In addition, the residual activity in test [13] was found to be 65%; in [14] it was 57%; in test [15] it was 92%; in [16] it was 79%; in test [17] it was 96%; in test [18] it was 94%. Further, the residual activity in test [19] stood at 80%; in [20], 81%.
As for `COc1ccc(OC)c2c(=S)c3ccccc3[nH]c12`, the residual activity worked out at 93% in test [1]; 109% in [2]; 94% in test [3]; 76% in [4]; 96% in test [5]; 90% in test [6]. The residual activity in test [7] is 99%; in test [8] it was 88%; in test [9] it was 95%; in test [10], 99%; in test [11], 119%; in test [12], 103%. Besides, the residual activity was 97% in test [13]; 52% in [14]; 117% in [15]; 77% in test [16]; 88% in test [17]; 80% in [18]. Moreover, the values for the residual activity in [19] and in test [20] were 80% and 91%, respectively.
With `Nc1ccc2ncnc(NCCc3ccc(Oc4ccccc4)cc3)c2c1`, the residual activity in [1] worked out at 108%; in [2] it was 109%; in [3], 86%; in test [4], 75%; in test [5] it was 89%; in test [6], 90%. Further, the residual activity in test [7] worked out at 98%; in test [8], 78%; in test [9] it was 93%; in test [10] it was 109%; in test [11], 88%; in [12], 75%. The residual activity in [13] was 100%; in test [14], 93%; in [15] it was 93%; in [16], 136%; in test [17], 90%; in [18], 89%. For the same molecule, the residual activity stood at 90% in test [19] and 85% in test [20].
In the case of `O=C1NC(=O)c2cc(Nc3ccc(F)cc3)c(Nc3ccc(F)cc3)cc21`, the residual activity in test [1] worked out at 98%; in test [2] it was 97%; in test [3], 92%; in test [4], 73%; in test [5] it was 74%; in test [6], 39%. In addition, the residual activity in test [7] worked out at 90%; in test [8], 84%; in test [9] it was 83%; in [10] it was 41%; in [11], 93%; in test [12], 86%. Further, the residual activity came to 49% in [13]; 11% in [14]; 91% in test [15]; 31% in [16]; 94% in test [17]; 93% in test [18]. For the same molecule, the residual activity in [19] was 95%; in [20], 69%.
